{
  "source": "PubChem BioAssay AID1159506",
  "about": "(National Center for Advancing Translational Sciences (NCATS), 2015)",
  "note": "In all, about 59,000 sequences were measured (the read-out: median about -0.00055, lowest 2% from about -2 on). This is one part of a sample in which the lowest values are shown more often than they occur.",
  "data": [
    {"experiment": "Identification of proteins required for the processing of the EWS-FLI1 nascent transcript;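 also: robust z of luciferase light less the median z of siRNAs with the same seed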", "settings": "TC32 Ewing sarcoma NR0B1-luc vs CMV-luc (EWS-FLI1 target promoter against control promoter), 48 h; screened at 20 nM (by protocol)", "in_short": "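Readout: OneGlo luminescence, 48 h post-transfection, TC32-NR0B1-luc vs TC32-CMV-luc in parallel. siRNA 20 nM final, RNAiMax lipid, 600 cells/well; z-score-MAD transformed, then seed-adjusted.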", "values": [
      {"sequence": "AACUGGUUCAUCAGUGUCC against WDR89", "seed-corrected z-score": -2},
      {"sequence": "AAAGCGAGUUUUCUCAUCC against COPA", "seed-corrected z-score": -4.21},
      {"sequence": "AGCUGGUCAAUGUAGUCGC against MAPK11", "seed-corrected z-score": 0.202},
      {"sequence": "UAUGAUACACUGGUAGGGU against ZNF684", "seed-corrected z-score": -2.38},
      {"sequence": "UGAAGGCCAACCGCUCUGU against ALG1L6P", "seed-corrected z-score": 0.486},
      {"sequence": "UCUUCUAUCUUGCACAUUG against NLRP9", "seed-corrected z-score": 0.587},
      {"sequence": "UCAAUCUCAACGGUCACCG against NLRP1", "seed-corrected z-score": 1.3},
      {"sequence": "UUCUUUACAACUAUCCGAG against FBXO5", "seed-corrected z-score": 2.48},
      {"sequence": "AAUGUCACAAAAGUUCCGU against PGLYRP3", "seed-corrected z-score": -0.707},
      {"sequence": "UGUUCAUCAAGAGGUUUCC against NUP188", "seed-corrected z-score": 0.194},
      {"sequence": "AUGGUCUUCACUCUUGUGC against CCR9", "seed-corrected z-score": -3.14},
      {"sequence": "UUCGCUGAAAAGAAACUGG against PHRF1", "seed-corrected z-score": -0.139},
      {"sequence": "UCACAAAACACUUUGCCGU against LIMD1", "seed-corrected z-score": 0.194},
      {"sequence": "AAAUGUGAACCUGUGCUUG against MTUS2-AS1", "seed-corrected z-score": 1.42},
      {"sequence": "UUCGCCUCUUGUGCUAUCG against CFAP221", "seed-corrected z-score": 0.264},
      {"sequence": "UAUGAAGAGGAGACCAACC against PSMD10", "seed-corrected z-score": -0.0551},
      {"sequence": "ACCGUUGUAGUCUCCAUCG against ANO1", "seed-corrected z-score": -11.8},
      {"sequence": "UUACAAAGAAGCACGUUCA against HOXB8", "seed-corrected z-score": 0.191},
      {"sequence": "UAGGCAUCCGUAUCCCUGC against FAM131B", "seed-corrected z-score": 0.847},
      {"sequence": "UCAAUUCCCAGGGUAAAGG against PIGN", "seed-corrected z-score": -2.84},
      {"sequence": "AGAUCAAUUAGUAAUCCUC against CHM", "seed-corrected z-score": -0.298},
      {"sequence": "UUUCAGCUGCGCUCGGUUC against GOLGA6L2", "seed-corrected z-score": -3.72},
      {"sequence": "UAUACUAUUGGUAAGUGCA against SND1-IT1", "seed-corrected z-score": -0.0514},
      {"sequence": "UCAGUAGCAACUGCCCUUU against MGAT4EP", "seed-corrected z-score": -2.02},
      {"sequence": "UAUCUCCUCAGCUAAUUCG against SLC17A8", "seed-corrected z-score": 0.0229},
      {"sequence": "AUACGUGUUCUCAAUGAUC against RNF121", "seed-corrected z-score": 0.696},
      {"sequence": "AGAUGUUCCACACUCUGCC against C1orf95", "seed-corrected z-score": -3.59},
      {"sequence": "UCCAAGAUGAUUCCUCUCC against ZNF557", "seed-corrected z-score": -0.0489},
      {"sequence": "UUUUAUUUUCACAGUAGCA against LOC441239", "seed-corrected z-score": 0.865},
      {"sequence": "UGAGAUGAACUGAUCUUGC against OR10W1", "seed-corrected z-score": 0.324},
      {"sequence": "UUCAGGGUAAGGUGGAUGG against UBD", "seed-corrected z-score": 0.588},
      {"sequence": "ACACGGGCAAUGGAUUUCC against RPL35", "seed-corrected z-score": -0.426},
      {"sequence": "AUAAGGAUUACUAGUUUUG against CDK8", "seed-corrected z-score": 0.165},
      {"sequence": "AAAACGAUCAAAAUCUGUC against RPL14P1", "seed-corrected z-score": -3.16},
      {"sequence": "AAUUCACAUGUUGUAAUCC against STRADBP1", "seed-corrected z-score": -0.053},
      {"sequence": "UUUCCUAUUCACAAGAGCG against FHIT", "seed-corrected z-score": 1.2},
      {"sequence": "AAUCGCAUUGUUCAUGUCC against OR6K3", "seed-corrected z-score": -1.67},
      {"sequence": "UCCUUGCAAAUCUCCGACC against LTBP3", "seed-corrected z-score": -1.01},
      {"sequence": "AAACCGAUAAGAACUGAGA against TMEM41A", "seed-corrected z-score": 0.54},
      {"sequence": "AAACCUAUUAACUUCAAGC against CHKA", "seed-corrected z-score": -0.134},
      {"sequence": "AAAGUUGAGGGUAGCACUC against AP5B1", "seed-corrected z-score": 0.334},
      {"sequence": "AUGGGUCUCAUGCUCCUCU against TMEM74B", "seed-corrected z-score": -2.13},
      {"sequence": "UUAAUGAAUCUACAGUCCG against OTOR", "seed-corrected z-score": 0.51},
      {"sequence": "AGUAUAUCACACUUGAUCC against COL4A4", "seed-corrected z-score": -0.00727},
      {"sequence": "UAAAUUUGCAUGAAGGUGU against TMEM179", "seed-corrected z-score": 0.108},
      {"sequence": "UCUAGGAGCAGCGCAACUG against ANKRD29", "seed-corrected z-score": -0.882},
      {"sequence": "AAGGUAAACGAUUAAAUUG against LAMTOR3", "seed-corrected z-score": 0.248},
      {"sequence": "UACAGUAGCACUGCCCUGU against LAMA5", "seed-corrected z-score": -2.69},
      {"sequence": "ACAUUGGUACCUGUCAUCC against GLYCTK", "seed-corrected z-score": 0.203},
      {"sequence": "AAAAUAUAGAUAUCUAUGC against GADD45B", "seed-corrected z-score": 1.35},
      {"sequence": "AGCAGCAUCAUUCUCAUGU against LOXL4", "seed-corrected z-score": 0.376},
      {"sequence": "UCAGUUUCCUCGCCGACUC against SH3BP5L", "seed-corrected z-score": -2.66},
      {"sequence": "UACUGAGGACCUUUCGUUC against SPATA21", "seed-corrected z-score": -0.926},
      {"sequence": "UGCUUAACCACAGAAGCUG against ADSL", "seed-corrected z-score": -0.731},
      {"sequence": "UACAGUACAAGUAUGAGCU against CYB561D2", "seed-corrected z-score": -1.33},
      {"sequence": "UCUCCUUUUAGCAUGAUCC against SNRPE", "seed-corrected z-score": -2.15},
      {"sequence": "UUGAGUCCAAUGUCCACUC against TBC1D9B", "seed-corrected z-score": -0.454},
      {"sequence": "UCCACGUCAAAUUUAUCCC against SPAG1", "seed-corrected z-score": 0.232},
      {"sequence": "AAUUGUCCAACAUCAACGA against METTL2A", "seed-corrected z-score": -1.52},
      {"sequence": "AUUCGAAUUAGGUAUUGGG against MAK16", "seed-corrected z-score": 0.538},
      {"sequence": "UGCUUCAACAAAUCGGGCC against C7orf57", "seed-corrected z-score": -2.05},
      {"sequence": "UGAUUGCAGAUGAUGAUCC against VHLL", "seed-corrected z-score": -0.39},
      {"sequence": "UUAGUUCCCAAGUACUAUC against CHD9", "seed-corrected z-score": 0.856},
      {"sequence": "UGGAUAGCGGUCCUCAUCC against IL17C", "seed-corrected z-score": 1},
      {"sequence": "UUGGGUGUCAGCAGUACUG against PRRC2A", "seed-corrected z-score": -2.05},
      {"sequence": "AAAGUAUCGGUAUUUGUCU against NDUFB9", "seed-corrected z-score": 0.025},
      {"sequence": "UGUUGUCGCAGUGAGGAGC against KIAA0141", "seed-corrected z-score": -2},
      {"sequence": "UGAUCUUGAACUGCACCAC against SUMO3", "seed-corrected z-score": -0.708},
      {"sequence": "AUAAUACCAACUCAAAUGC against FRRS1L", "seed-corrected z-score": 1.1},
      {"sequence": "AGAAGCAUCAUGGAGGUAG against COX14", "seed-corrected z-score": -1.26},
      {"sequence": "UUGAUAUCCAGCACAUUGC against CORO2B", "seed-corrected z-score": 1.69},
      {"sequence": "UUUACGAUAAUCAACCUUC against BCO1", "seed-corrected z-score": 0.641},
      {"sequence": "UUCUGAGUAAUCUACAAUG against RHOT1", "seed-corrected z-score": 0.1},
      {"sequence": "UUUCAUCUCACCUUUAUUG against RPL23P5", "seed-corrected z-score": -2.17},
      {"sequence": "UAACUAUAGUGGUUAGGUC against IL7R", "seed-corrected z-score": -0.304},
      {"sequence": "UUCCGUACAAAAUUGUGCA against ARAF", "seed-corrected z-score": -0.24},
      {"sequence": "UCGAGUGUGAUGUCUCUUC against AGO3", "seed-corrected z-score": 0.413},
      {"sequence": "UUCUUUUGUCCAUACAAUC against TAS2R45", "seed-corrected z-score": -2.34},
      {"sequence": "UCAUCGCCUAUGUCGAUGC against ABCC11", "seed-corrected z-score": 0.255},
      {"sequence": "UCUGUUACAAUUGUUCCAC against ETF1", "seed-corrected z-score": -0.812},
      {"sequence": "AGAGUUGUUGUCAUCUUCC against CACNA1S", "seed-corrected z-score": -0.313},
      {"sequence": "AACCGAAGGAGAUUCCUGG against C8orf49", "seed-corrected z-score": 0.161},
      {"sequence": "UGAUGUAAAAUCAAAGGUU against KRT6C", "seed-corrected z-score": 0.491},
      {"sequence": "AAAGAAGUAGAGGUAGGAC against OR6T1", "seed-corrected z-score": 0.724}
    ]}
  ]
}
